In PubChem BioAssay (EPA / NIEHS):
Active and inactive are the calls of the source. The calls were made as follows: active = hit-call score of the fitted dose curve at least 0.9, where 1 is the maximum; inactive = score below 0.9.

Experiments:
[1] = CEETOX_H295R_DOC: CeeTox H295R High-throughput Steroidogenesis Assay for DOC (AID 2283439); conditions: actives raise or lower the signal
Outline: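 Secreted DOC was quantified from H295R media by HPLC-MS/MS after 48 h chemical exposure following 48 h forskolin (10 uM) prestimulation. Values were fitted in both directions relative to DMSO, the negative control and baseline.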

[2] = CEETOX_H295R_ESTRADIOL: CeeTox H295R High-throughput Steroidogenesis Assay for Estradiol (AID 2283440); conditions: actives raise or lower the signal;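 also: estradiol secreted into medium quantified by LC-MS/MS after dansyl derivatisation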
Outline: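 H295R cells pre-stimulated 48 h with 10 uM forskolin, then exposed 48 h to chemical in 0.1% DMSO. Medium estradiol quantified by MTBE extraction, dansyl derivatisation and HPLC-MS/MS; bidirectional fit versus DMSO; MTT viability required >/=70%.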

[3] = CEETOX_H295R_ESTRONE: CeeTox H295R High-throughput Steroidogenesis Assay for Estrone (AID 2283441); conditions: actives raise or lower the signal;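 also: estrone secreted into medium measured by LC-MS/MS after dansyl derivatization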
Outline: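 H295R cells; 48 h forskolin (10 uM) prestimulation; 48 h compound exposure, 0.1% DMSO final. Medium estrone: MTBE extraction, dansyl derivatization, HPLC-MS/MS. Bidirectional fit vs DMSO.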

[4] = CEETOX_H295R_PROG: CeeTox H295R High-throughput Steroidogenesis Assay for Progesterone (PROG) (AID 2283442); conditions: actives raise or lower the signal
Outline: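 H295R adrenal cells prestimulated 48 h with 10 uM forskolin, then exposed 48 h to test chemical in 0.1% DMSO. Progesterone in medium quantified by HPLC-MS/MS after MTBE extraction; viability checked by MTT in same wells.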

[5] = read-out: Tumor necrosis factor receptor superfamily member 6 (Homo sapiens) (UniProt P25445); experiment: LTEA_HepaRG_FAS: Life Technologies and Expression Analysis (LTEA) Assay for Fas cell surface death receptor (FAS) using HepaRG (AID 2283447); conditions: mRNA level, 48 h; actives raise or lower the signal
Outline: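 Differentiated HepaRG cells in serum-free induction medium were exposed 48 h to 8 half-log concentrations up to 100 uM in 0.5% DMSO, in duplicate. FAS mRNA was measured by qRT-PCR normalised to ACTB, GAPDH and POLR2A; bidirectional fit versus DMSO.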

[6] = read-out: Fatty acid synthase (Homo sapiens) (UniProt P49327); experiment: LTEA_HepaRG_FASN: Life Technologies and Expression Analysis (LTEA) Assay for Fatty Acid Synthase (FASN) using HepaRG (AID 2283448); conditions: mRNA level, 48 h; actives raise or lower the signal
Outline: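 Transcript-level assay: HepaRG liver cells are treated for 48 h across an eight-point range topping at 100 uM, and FASN mRNA, normalized to three housekeeping genes, is compared with DMSO controls in both directions.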

[7] = read-out: Cyclin D2 (CCND2), CCND2 (gene 894); experiment: LTEA_HepaRG_CCND2: Life Technologies and Expression Analysis (LTEA) Assay for Cyclin D2 (CCND2) using HepaRG (AID 2283449); conditions: mRNA level, 48 h; actives raise or lower the signal;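 also: CCND2 transcript measured by TaqMan qRT-PCR and normalised to three housekeeping genes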
Outline: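 Chemicals in 0.5% DMSO, eight half-log concentrations from 100 uM top, were applied in duplicate for 48 h to human HepaRG cells in serum-free induction medium. CCND2 mRNA by TaqMan qRT-PCR, normalised to ACTB/GAPDH/POLR2A; bidirectional fit versus DMSO.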

[8] = read-out: Cyclin Dependent Kinase Inhibitor 1A (CDKN1A), CDKN1A (gene 1026); experiment: LTEA_HepaRG_CDKN1A: Life Technologies and Expression Analysis (LTEA) Assay for Cyclin Dependent Kinase Inhibitor 1A (CDKN1A) using HepaRG (AID 2283450); conditions: mRNA level, 48 h; actives raise or lower the signal
Outline: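 Differentiated HepaRG cells in serum-free induction medium, exposed 48 h in duplicate to eight half-log concentrations up to 100 uM in 0.5% DMSO. mRNA measured by TaqMan qRT-PCR, normalized to ACTB, GAPDH, POLR2A; bidirectional fit versus DMSO.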

[9] = read-out: catalase (CAT), CAT (gene 847); experiment: LTEA_HepaRG_CAT: Life Technologies and Expression Analysis (LTEA) Assay for catalase (CAT) using HepaRG (AID 2283452); conditions: mRNA level, 48 h; actives raise or lower the signal;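 as to AC50: TaqMan qRT-PCR signal normalized to ACTB GAPDH and POLR2A housekeeping genes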
Outline: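 HepaRG cells in serum-free induction medium, 0.5% DMSO vehicle, exposed 48 h in duplicate over 8 half-log concentrations from 100 uM. CAT mRNA measured by qRT-PCR, normalized to ACTB, GAPDH, POLR2A; bidirectional fit versus DMSO.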

[10] = read-out: flavin-containing dimethylaniline monooxygenases 3 (FMO3), FMO3 (gene 2328); experiment: LTEA_HepaRG_FMO3: Life Technologies and Expression Analysis (LTEA) Assay for flavin-containing dimethylaniline monooxygenases 3 (FMO3) using HepaRG (AID 2283453); conditions: mRNA level, 48 h; actives raise or lower the signal
Outline: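 HepaRG, 48 h exposure, 8-pt half-log series from 100 uM, 0.5% DMSO vehicle, duplicates; FMO3 transcript by Fluidigm TaqMan qRT-PCR, housekeeping-normalized; gain/loss fit vs DMSO.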

[11] = read-out: Cytochrome P450 (CYP1A1), CYP1A1 (gene 1543); experiment: LTEA_HepaRG_CYP1A1: Life Technologies and Expression Analysis (LTEA) Assay for Cytochrome P450 (CYP1A1) using HepaRG (AID 2283454); conditions: mRNA level, 48 h; actives raise or lower the signal
Outline: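 Differentiated human HepaRG cells, after 48 h plating, exposed in duplicate for 48 h in serum-free induction medium to 8 half-log concentrations up to 100 uM in 0.5% DMSO. CYP1A1 mRNA by qRT-PCR, normalized to ACTB/GAPDH/POLR2A; bidirectional fit versus DMSO.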

[12] = read-out: CFLAR gene, CFLAR (gene 8837); experiment: LTEA_HepaRG_CFLAR: Life Technologies and Expression Analysis (LTEA) Assay for CFLAR gene using HepaRG (AID 2283455); conditions: mRNA level, 48 h; actives raise or lower the signal
Outline: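 Differentiated HepaRG cells in serum-free induction medium were exposed 48 h in duplicate to eight half-log concentrations up to 100 uM in 0.5% DMSO; mRNA measured by TaqMan qRT-PCR, normalized to ACTB, GAPDH, POLR2A; bidirectional fitting versus DMSO.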

[13] = read-out: growth arrest and DNA damage 45 (GADD45A), GADD45A (gene 1647); experiment: LTEA_HepaRG_GADD45A: Life Technologies and Expression Analysis (LTEA) Assay for growth arrest and DNA damage 45 (GADD45A) using HepaRG (AID 2283458); conditions: mRNA level, 48 h; actives raise or lower the signal
Outline: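 Human HepaRG liver cells are treated in duplicate for 48 h with chemicals in 0.5% DMSO, highest concentration 100 uM. Expression is read by qRT-PCR and analyzed in both directions against vehicle.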

[14] = read-out: Forkhead box O3 (FOXO3), FOXO3 (gene 2309); experiment: LTEA_HepaRG_FOXO3: Life Technologies and Expression Analysis (LTEA) Assay for Forkhead box O3 (FOXO3) using HepaRG (AID 2283459); conditions: mRNA level, 48 h; actives raise or lower the signal
Outline: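 Differentiated human HepaRG cells, 48 h post-plating, exposed in duplicate for 48 h in serum-free induction medium; 8-point half-log series from 100 uM in 0.5% DMSO. FOXO3 mRNA by TaqMan qRT-PCR, normalized to ACTB/GAPDH/POLR2A; bidirectional fit versus DMSO.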

[15] = read-out: ABC Transporter (ABCB1), ABCB1 (gene 5243); experiment: LTEA_HepaRG_ABCB1: Life Technologies and Expression Analysis (LTEA) Assay for ABC Transporter (ABCB1) using HepaRG (AID 2283460); conditions: mRNA level, 48 h; actives raise or lower the signal
Outline: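 HepaRG cells exposed in duplicate for 48 h in serum-free induction medium to eight half-log concentrations up to 100 uM in 0.5% DMSO. ABCB1 mRNA quantified by qRT-PCR, normalised to ACTB, GAPDH and POLR2A; fitted bidirectionally versus DMSO.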

[16] = read-out: growth arrest and DNA damage 45 (GADD45B), GADD45B (gene 4616); experiment: LTEA_HepaRG_GADD45B: Life Technologies and Expression Analysis (LTEA) Assay for growth arrest and DNA damage 45 (GADD45B) using HepaRG (AID 2283461); conditions: mRNA level, 48 h; actives raise or lower the signal
Outline: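 Differentiated human HepaRG cells in serum-free induction medium exposed 48 h in duplicate to eight concentrations, top 100 uM, half-log steps, 0.5% DMSO. GADD45B mRNA by TaqMan qRT-PCR, normalized to ACTB, GAPDH, POLR2A; bidirectional fit versus DMSO.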

[17] = read-out: ABC Transporter (ABCC3), ABCC3 (gene 8714); experiment: LTEA_HepaRG_ABCC3: Life Technologies and Expression Analysis (LTEA) Assay for ABC Transporter (ABCC3) using HepaRG (AID 2283462); conditions: mRNA level, 48 h; actives raise or lower the signal
Outline: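 Differentiated human HepaRG cells exposed 48 h in serum-free induction medium, 0.5% DMSO vehicle, 8-point half-log series to 100 uM in duplicate. ABCC3 mRNA by qRT-PCR, normalised to ACTB, GAPDH, POLR2A; bidirectional fit vs DMSO.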

[18] = read-out: Cyclin D1 (CCND1), CCND1 (gene 595); experiment: LTEA_HepaRG_CCND1: Life Technologies and Expression Analysis (LTEA) Assay for Cyclin D1 (CCND1) using HepaRG (AID 2283451); conditions: mRNA level, 48 h; actives raise or lower the signal
Outline: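 Differentiated HepaRG cells exposed 48 h in serum-free induction medium to eight half-log concentrations from 100 uM top, 0.5% DMSO, duplicates. CCND1 mRNA measured by Fluidigm TaqMan qRT-PCR, normalised to ACTB, GAPDH, POLR2A; bidirectional fit.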

[19] = read-out: Forkhead box O1 (FOXO1), FOXO1 (gene 2308); experiment: LTEA_HepaRG_FOXO1: Life Technologies and Expression Analysis (LTEA) Assay for Forkhead box O1 (FOXO1) using HepaRG (AID 2283456); conditions: mRNA level, 48 h; actives raise or lower the signal
Outline: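 Differentiated HepaRG cells, in serum-free induction medium with 0.5% DMSO, exposed 48 h in duplicate to 8-point half-log series from 100 uM. FOXO1 mRNA measured by TaqMan qRT-PCR, normalized to ACTB, GAPDH, POLR2A; bidirectional fit versus DMSO.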

[20] = CEETOX_H295R_TESTO: CeeTox H295R High-throughput Steroidogenesis Assay for Testosterone (TESTO) (AID 2283457); conditions: actives raise or lower the signal
Outline: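 H295R adrenal cells, passage ≤10, exposed to chemicals for 48 h. Testosterone in medium measured by MTBE extraction and HPLC-MS/MS against a 7-point standard curve. Bidirectional fit versus DMSO; MTT viability checked in the same wells.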

Chain of Fatty acid synthase (Homo sapiens) (P49327 whole entry, looked up): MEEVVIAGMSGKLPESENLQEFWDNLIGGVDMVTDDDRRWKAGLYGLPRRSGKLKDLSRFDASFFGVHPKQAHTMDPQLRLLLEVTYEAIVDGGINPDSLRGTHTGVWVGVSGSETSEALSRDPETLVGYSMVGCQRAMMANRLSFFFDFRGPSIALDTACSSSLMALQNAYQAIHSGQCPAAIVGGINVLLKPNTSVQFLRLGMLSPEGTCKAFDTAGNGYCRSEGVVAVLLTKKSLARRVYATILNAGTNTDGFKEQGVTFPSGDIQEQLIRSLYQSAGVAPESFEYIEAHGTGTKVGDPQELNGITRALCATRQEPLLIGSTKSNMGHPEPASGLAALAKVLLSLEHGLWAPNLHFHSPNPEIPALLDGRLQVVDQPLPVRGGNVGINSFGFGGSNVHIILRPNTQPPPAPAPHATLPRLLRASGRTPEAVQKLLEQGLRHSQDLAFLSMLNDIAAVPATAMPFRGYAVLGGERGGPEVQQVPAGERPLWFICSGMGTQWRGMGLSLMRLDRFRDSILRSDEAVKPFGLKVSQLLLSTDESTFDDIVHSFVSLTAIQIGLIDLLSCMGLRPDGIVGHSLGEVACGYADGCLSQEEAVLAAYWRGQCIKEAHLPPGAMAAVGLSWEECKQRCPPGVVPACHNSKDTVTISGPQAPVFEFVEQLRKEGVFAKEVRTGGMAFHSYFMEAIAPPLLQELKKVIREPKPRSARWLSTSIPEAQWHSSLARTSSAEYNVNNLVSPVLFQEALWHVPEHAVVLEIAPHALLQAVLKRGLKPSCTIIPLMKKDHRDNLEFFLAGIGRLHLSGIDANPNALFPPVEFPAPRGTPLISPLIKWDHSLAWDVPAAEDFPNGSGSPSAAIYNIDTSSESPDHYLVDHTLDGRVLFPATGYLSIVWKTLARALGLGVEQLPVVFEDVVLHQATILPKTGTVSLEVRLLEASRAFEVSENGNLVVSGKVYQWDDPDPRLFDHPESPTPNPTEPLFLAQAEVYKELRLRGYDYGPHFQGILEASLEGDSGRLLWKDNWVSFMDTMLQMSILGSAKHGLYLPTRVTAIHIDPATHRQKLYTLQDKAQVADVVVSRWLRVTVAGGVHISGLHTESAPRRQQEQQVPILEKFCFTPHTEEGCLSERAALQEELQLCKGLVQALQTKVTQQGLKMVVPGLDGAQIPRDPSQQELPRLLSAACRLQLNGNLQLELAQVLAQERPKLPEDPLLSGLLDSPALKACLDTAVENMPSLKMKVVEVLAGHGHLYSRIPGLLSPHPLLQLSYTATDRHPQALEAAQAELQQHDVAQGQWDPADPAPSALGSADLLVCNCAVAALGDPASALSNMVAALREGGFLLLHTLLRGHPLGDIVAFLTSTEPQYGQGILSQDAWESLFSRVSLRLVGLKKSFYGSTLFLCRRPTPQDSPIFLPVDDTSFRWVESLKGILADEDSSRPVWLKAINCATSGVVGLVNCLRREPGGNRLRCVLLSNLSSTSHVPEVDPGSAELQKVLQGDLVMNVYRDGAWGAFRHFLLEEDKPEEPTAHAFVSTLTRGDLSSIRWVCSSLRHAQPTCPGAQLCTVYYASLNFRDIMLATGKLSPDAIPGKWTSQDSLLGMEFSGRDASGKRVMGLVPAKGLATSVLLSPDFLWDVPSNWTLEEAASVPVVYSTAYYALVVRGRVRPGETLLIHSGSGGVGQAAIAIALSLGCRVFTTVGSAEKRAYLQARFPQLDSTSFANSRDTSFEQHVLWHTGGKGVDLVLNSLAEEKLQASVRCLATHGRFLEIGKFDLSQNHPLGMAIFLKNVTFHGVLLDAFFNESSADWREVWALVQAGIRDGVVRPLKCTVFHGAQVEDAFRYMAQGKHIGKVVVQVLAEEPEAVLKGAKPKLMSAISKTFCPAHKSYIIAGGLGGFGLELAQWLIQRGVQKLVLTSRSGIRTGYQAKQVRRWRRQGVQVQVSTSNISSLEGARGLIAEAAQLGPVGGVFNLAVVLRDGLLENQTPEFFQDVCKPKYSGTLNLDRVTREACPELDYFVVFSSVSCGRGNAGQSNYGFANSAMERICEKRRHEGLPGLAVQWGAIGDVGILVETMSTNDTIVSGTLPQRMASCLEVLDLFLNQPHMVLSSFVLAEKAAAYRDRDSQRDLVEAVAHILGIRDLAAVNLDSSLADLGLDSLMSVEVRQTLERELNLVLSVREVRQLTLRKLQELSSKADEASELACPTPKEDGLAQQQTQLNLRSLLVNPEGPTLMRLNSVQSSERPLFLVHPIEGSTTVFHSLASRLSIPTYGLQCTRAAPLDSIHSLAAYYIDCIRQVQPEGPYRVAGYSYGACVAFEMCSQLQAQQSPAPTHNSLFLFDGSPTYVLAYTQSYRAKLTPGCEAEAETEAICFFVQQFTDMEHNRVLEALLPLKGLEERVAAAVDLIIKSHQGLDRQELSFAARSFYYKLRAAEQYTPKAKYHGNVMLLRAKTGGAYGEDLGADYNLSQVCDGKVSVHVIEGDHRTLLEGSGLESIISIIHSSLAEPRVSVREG

Question: What does the source list for CC[C@H](C)C(=O)O[C@H]1C[C@@H](C)C=C2C=C[C@H](C)[C@H](CC[C@@H]3C[C@@H](O)CC(=O)O3)[C@H]21?
Answer: AC50 [1]: 0.641 µM (active); outcome [2]: inactive; outcome [3]: inactive; outcome [4]: inactive; outcome [5]: inactive; AC50 [6]: 12.1 µM (active); outcome [7]: inactive; outcome [8]: inactive; outcome [9]: inactive; outcome [10]: inactive; AC50 [11]: 24.4 µM (active); outcome [12]: inactive; outcome [13]: inactive; outcome [14]: inactive; AC50 [15]: 12.7 µM (active); outcome [16]: inactive; outcome [17]: inactive

Question: Which results are given for CC(C)CC(C)(O)C#CC(C)(O)CC(C)C (centres undefined)?
Answer: outcome [1]: inactive; outcome [4]: inactive; outcome [6]: inactive; outcome [7]: inactive; outcome [8]: inactive; outcome [18]: inactive; outcome [9]: inactive; outcome [10]: inactive; AC50 [11]: 50 µM (active); outcome [12]: inactive; outcome [19]: inactive; outcome [13]: inactive; outcome [14]: inactive; AC50 [15]: 16.7 µM (active); outcome [16]: inactive; outcome [17]: inactive

Question: Which outcome [4] does the source give for CNS(=O)(=O)c1cc(C(=O)N2CCC(CCN3C4CCC3CC(n3c(C)nc5ccccc53)C4)(c3cccc(F)c3)CC2)c(Cl)cc1F (centres undefined) here?
Answer: inactive

Question: What about the outcome [5] of the same compound?
Answer: inactive

Question: And the outcome [6]?
Answer: inactive

Question: And the outcome [7]?
Answer: inactive

Question: And the AC50 [8]?
Answer: 31 µM (active)

Question: What about the outcome [18] of the same compound?
Answer: inactive

Question: And the AC50 [9]?
Answer: 15.6 µM (active)

Question: And the AC50 [10]?
Answer: 24.2 µM (active)

Question: And the outcome [11]?
Answer: inactive

Question: And the outcome [12]?
Answer: inactive

Question: And the outcome [20]?
Answer: inactive

Question: What about the outcome [13] of the same compound?
Answer: inactive

Question: What about the outcome [14] of the same compound?
Answer: inactive

Question: What about the outcome [15] of the same compound?
Answer: inactive

Question: And the outcome [16]?
Answer: inactive

Question: What about the AC50 [17] of the same compound?
Answer: 12.5 µM (active)
